Source: PubChem BioAssay AID1159506 (National Center for Advancing Translational Sciences (NCATS), 2015)
Whole data set: some 59,000 sequences, median the read-out near -0.00055, cut for the lowest 2% near -2. The full list was thinned out, with the lowest values kept by preference.

Experiment: Identification of proteins required for the processing of the EWS-FLI1 nascent transcript;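 further: robust z of luciferase light less the median z of siRNAs with the same seed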
Conditions: TC32 Ewing sarcoma NR0B1-luc vs CMV-luc (EWS-FLI1 target promoter against control promoter), 48 h; screened at 20 nM (by protocol)
Procedure, shortened: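 TC32 Ewing sarcoma cells carrying NR0B1-promoter or CMV-promoter luciferase reporters were reverse-transfected with single siRNAs at 20 nM, three per gene genome-wide. Luminescence was read after 48 h and normalized to non-targeting controls.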

Sequence	seed-corrected z-score
UCAAUGAUCUCGAUGAUGA against PLEC	-0.0712
AUAGUACACGAUGAACUCG against RAMP3	-0.177
UUCUGAUUCUGCUUGUUGG against MPRIP	-2.12
UGUGAAAGAGGCGAAAUGC against ELAC1	0.216
UUUCAAUCCUUCCUCCUUA against IFNA7	-0.487
AAGGCUCCAAUGAUAAGUG against NRG4	-0.154
AAAGUUGCUAUGAAGCGAG against PSMA8	-2.62
UGAAUAAUGAAGUAUCCUG against AMPH	-0.174
AUCGCUUUGAGGUUAGAGG against SYT3	-0.878
UUUAAGCAACCGUCGUUGG against RPS23P8	-9.97
AAUGAAUCAAAUGUAACGG against PNPT1	-0.376
UGUGCACUAAUGCGAAUCG against MYO5C	-0.13
AUCUGGUUGCUUUUUAUCC against FAM60A	-3.49
UUCUGAUUCCCAAACAGUG against COMMD8	-1.88
UGAAAUACGGAUGACAUUC against AKR1C3	-1.21
UAUGUUAUCAGUCCAUCUG against MND1	0.573
UUUUGAACCAGGGUAGUUC against GNA15	0.0907
UCGAAGUUUACUGCGGUCC against HINFP	-2.19
UUCGUUCCAACAUAGGCUG against AGBL1	-2.49
UUUAGCUCUGGAACAAUGC against SLC38A1	0.0432
UCGUUUCUGUGCUCCGUCC against PCP2	0.0855
UUAGUUGCAAGGCAUUCAG against FAM135A	-4.23
AUGCUUACAAGAUCUUGUC against USP44	-0.0422

Sequence	seed-corrected z-score
UUAUUGGAGAGCACCUGGU against PADI3	0.0879
UUCAUAUAUACUCUGAUUC against C1DP3	0.587
UGCUGUAAUGAUGUACUCC against KIAA1549	-1.71
AGAUGUUCCACACUCUGCC against C1orf95	-3.59
UCGUACUUUAAAGAUGUCC against CR1	-0.43
UGCCUGGAGAGAGUGUACG against PGLYRP1	-0.292
UCAUUUCUAAGACCGCAUG against HNRNPUL1	-0.605
ACACUGACAAAUGUUAGGC against VWDE	-2.22
AUAGGACUGACAGUGUUCA against STAC3	1.13
UCCAGUACCUUUUCCUUGG against LOC199882	0.35
UUGGAGAUCAAUCCAGCCU against CBFB	0.537
UACUGGUAAAAGGUGUUCC against C6orf58	0.5
UACAGAGAAAGGUAGCGGU against GPR3	-2.23
UUCCUCAUGAUUGUCCUCA against GABARAPL1	-0.0836
UUAGUAUUUGGUAUUCAGA against FCGR1A	-0.211
UGAAAUGCUAAUGCGUGGG against RBM33	0.224
UAUGAGUGCUCCACGAUGC against APOL3	0.115
UCUGUUACAAUUGUUCCAC against ETF1	-0.812
UUUCUUAUUGUUGCGGCAG against SNRPD2	-2.78
UAAGGUUCGACCUGCAGAG against MNX1-AS1	-2.4
AAUAUGUCGUUGUAAGUGC against ZNF644	-0.209
UAAAUAGUUCUCGUCUUUC against EHF	0.511
AGCUUUUCCAAAACCGUGC against NGDN	2.14

Sequence	seed-corrected z-score
UGUGUCCCUCCCAAUCUCC against GGT2	0.0675
UGAAUAAUACCUAUAAUCC against OR4F6	-0.573
UAUAGAUGCGAAUCCUUUC against C17orf97	-0.421
AAAGAUACAUCUGCCUUCC against CMPK1	-0.0168
UUGUGGUAGAUCUGGACGC against VASP	-2.15
AAUGGGUCUACCUUGUUGG against PSMC5	-1.78
UUAGCAUGCAAAAUCGCCC against CWC22	-3.73
UUCAUGGUAGGAAAGGUCU against DXO	1.33
UUUGUUGAAGGUUUCACUG against ZMYND15	1.4
ACAAUGUAUACUGUAGUCC against CDHR2	0.247
AUCGGUCACAAAUUGUGGG against ABCE1	-2.31
UGAGUACCCAUGGUUGGAG against KY	-1.24
UUUUGUUCGUCUCCGUUCC against AK4	0.42
UAGUUGUCGAUGUAAACUC against MUC2	-2.67
UCCGCAUGAACUCGUAGCU against PLEKHJ1	0.0613
UCAAUAUCCAGACCUGGUG against SF3A1	-2.88
GACGGCAUCAAUCAGGUCC against PYCR1	0.0435
UUCGAAGCAUCUUUUGGGC against RPL7P9	-2.28
UUCUUGAAAAGGCAACAGU against POC1A	0.91
UAUCGAACCAACCAGCAUC against MFSD4A	1.1
UUCUGAUGUAUGUUGAGCC against ZNF350	-4.18
UACUUUGUUAUAGGAUCUC against CWC22	-0.653
UCACUUAGCAGGCUCUCUG against DDIT4L	-0.677

Sequence	seed-corrected z-score
UGAAUCAAAUGAUCUGACC against RAB9A	0.786
UUCUGUUCAAAUCCAUUGG against BUD13	-0.753
AACCUGAUAAUAACCAGAU against FAM96A	0.457
UCAACCUUUACUGAAGGCC against ARNTL	-0.133
UAUAGGCCUGCUGAGAUCG against GALT	0.826
UGUAUCCUAAGGUAUCGGC against VWA8	-0.221
UGCAUUCCCACCAAUGUUG against EIF2B2	-0.2
UCUUCUUAGACCUUUCGGG against PRPF38A	-2.28
AAGGCAUUAAGACUCUUGG against HDAC3	-0.388
UUUGGGUAGAGGCCGAAUG against DNAJC13	-2.18
AGAUCUACUAGUUCUUGUG against LRCH1	0.758
UCUCUAAAAGGUGUCUUGC against SH3RF2	0.606
UGACUUUAAGUUUUGGGCC against LINC00999	0.159
UAAAAUACCCACGUGGUUC against TMEM150A	0.686
UUCAUAUAUGAGUCAAUGG against HMG20A	0.779
UGAGUUGAACACGUAGCCC against ALPI	0.286
UCCUCUUCGAAUGUUGUCG against TSPAN15	-0.886
UGAAUAUCAAGUUAGAUCC against OR5AK2	0.308
UCUGGUUCCUCGGCGAAGU against PRSS53	-2.84
UCCUGUUCCUUGAUAUUGU against GZMH	-0.564
UGGGUUGUAGAGAUCUACC against AKAP4	0.156
AGCAGUAUAAAACAGGAGC against TIPARP	0.177
UUCUAUUUAGGAGAGCUUC against RPS16P10	-1.32

Sequence	seed-corrected z-score
UAUGAUCGAACUUUUUGAG against RSG1	-2.03
UGAAGUUCAGCUACUAGCC against DIMT1	-0.104
UCUGGUGAACGACUCUUGC against MGMT	0.137
UAACGAUACAUUUGCUUGG against SGIP1	0.118
UCGUUGCUCAGCAUCAAUC against SBNO1	-0.827
UUUGUUUCUACCAUUCCCA against PPIL1	-2.34
UUUGGGAUCAAAUCGGUGG against NAPSA	0.0625
UUUGCAUCGUGGUAUUUCC against CTCFL	0.259
AUUCACACCAGUAUUAGUG against KIAA1456	0.152
UUGGGUUGGAAGUCCACUG against SF3A1	-2.15
AAAUGAUCUGGUUUCCUUC against OLFML1	-0.829
UGUAUACAAAGAGACAAUC against TAS2R5	0.728
UAGACUAGAAUGGUCACUC against DDIAS	0.728
AAGGUUGAGAGAUGUAGCU against SPANXA1	1.05
UUCUUCUAAAACAUCCUCG against GLE1	-0.174
AAAGCGACAUUGUUUGACC against COPB2	-2.18
AAUCUUGGUCUUACUGUCC against PKN1	-1.59
AAUGUCAUUGCUGCGGUCC against SH3KBP1	-0.331
UCAUUUUGAAUUGAAGAUG against FAM76A	0.228
UAUUGUGAUAUAGGCACCG against WDR26	-1.57
UAAUAUUACCUUUAUGUUG against TBC1D3P2	2.12
UUUGGGAUCUAUCAAUUUG against HNRNPDL	0.695
UUCAUUUGCUCGAUGGUUG against MAPK1	1.09

Sequence	seed-corrected z-score
UGCUGCAAGAGGUUAUUCC against HAS1	0.441
AUUAUGAGCAUGCAGGUUC against ANKRD6	1.1
AACACGUUGCCUGUCUUUC against NUTM2A-AS1	0.413
AUUCAUAUAGUUUUUCUCC against ZNF585B	0.297
ACAUAUAGUAUCAUUAUGG against SLC35D2	0.0309
UCCUUGACGACAACUUUCC against LOC642677	-1.2
UCGGAUUGAUCUGUUAUGG against CFAP54	-1.05
AUAGUCACAAAUGAAUCCG against PLS3	0.171
UAAUAGUCAGGUUCCCUGU against OR6C2	-0.02
UGCUUGCUCGCAAAAGUCC against TSHZ1	0.387
UCAGCUUCUACUCCGGUCU against DAPP1	-1.25
UCCAUUAUCCCAAUAGACC against PGM2	-0.182
UGACUAUUAGGUCUUUAGC against BCAT1	-0.111
UACAGCAUAAUCUCAUUUG against BPY2	0.91
UUAGAUACUCUGCAGGAUG against EPHA5	0.46
UUCACUUUCAGAUCGGGAC against C18orf25	-1.35
AGCUUGAUCAUUCUAGUGC against FLJ36777	0.325
UACCUCUUAAUAAGAUCUG against ATP8A2	0.0625
